# Assay results from the supplement of paper PMC10338343.
# ± gives the standard deviation. In all, about 8,200 sequences were measured (“pre-steady-state target cleavage rate”: median about 0.024, highest 2% from about 1.3 on). What follows is part of a selection rich in the highest values, with near analogues and random picks from the rest.
# Tested on: MIWI (PIWIL1) piRISC loaded with L1MC piRNA (30 nt)
# Experiment: pre-steady-state target cleavage rate (min^-1); MIWI and MILI are mouse PIWI proteins and EfPiwi is from a freshwater sponge; tags in brackets are library labels; higher = faster piRNA-guided slicing of the target
# Conditions: guide: L1MC piRNA 5'p-UAACUAAAUACUAUGCAAGCUGUAGGUCCU
# Outline: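 Cleave-'n-Seq: a transcribed, DNA-blocked target RNA library (0.1 nM) was mixed with 1 nM active affinity-purified piRISC carrying one synthetic guide, with or without 500 nM GTSF1 partner protein, in HEPES–potassium acetate buffer at 33 °C for 0–8 or 0–960 min. Uncleaved targets were sequenced and normalised to depth and to weakly complementary targets. Three trials were pooled, and k3 was capped at 0.0001 min^-1. The pre-steady-state cleavage rate came from a burst-and-steady-state fit.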
# [1] = auxiliary factor: 500 nM mouse GTSF1
# [2] = auxiliary factor: none (no GTSF1)
Sequence,pre-steady-state target cleavage rate [1],pre-steady-state target cleavage rate [2]
ACGACCUACAGCUUGCAAAGUAUUUAGUUA,1.56 ± 0.057,0.0528 ± 0.011
UCGACCUACAGUUGCAUAGUAUUUAGUUA,0.955 ± 0.065,0.00747 ± 0.0023
UCCUGGAUCAGGUAGCAUAGUAUUUAGUUA,0.0152 ± 0.0033,0.00289 ± 0.0022
AGGACCUAACAGCUUGCAUAGUAUUUAGUUA,1.1 ± 0.059,0.0788 ± 0.016
UCCUGGAUGUCGAACGUAUGUAUUUUAGUUA,< 0.0001,–
UCCUCCUACAGCUUGCAUAGUAUUGUAGUUA,0.282 ± 0.054,0.00959 ± 0.0038
UCCUGGAUCAGCUUGCAUAGUAUUUUGAUA,0.17 ± 0.032,0.0123 ± 0.004
UGCACGUACAGCUUGCAUAGUAUUUAGUUA,1.26 ± 0.045,0.0736 ± 0.01
UAGACCUACAGCUUGCAUAGUAUUUAGUUA,1.31 ± 0.043,0.0672 ± 0.011
UCCUGGUACAGCUUGCAUGGUAUUUAGUUA,0.891 ± 0.058,0.0741 ± 0.018
UGGACCUACAGCUUGCAAUGUAUUUACAAA,0.0217 ± 0.0068,–
UCCUGCUACAGCUUGCAUAUUAUUUAGUUA,1.31 ± 0.066,0.0449 ± 0.0088
UCCUCCUACAGCUUGCAUAGUAAUUAGAUA,0.297 ± 0.047,0.00556 ± 0.0028
AGGACCUAGAGCUUGCAUAGUUUUUAGUUA,0.343 ± 0.023,0.0238 ± 0.0061
AGGUCCUACAGCUUGCUUAGUAUUUAGUUA,1.54 ± 0.069,0.0542 ± 0.011
UCCUGCUACAGCAUGCAUAGUAAUUAGUUA,0.73 ± 0.077,0.00723 ± 0.0026
UCCUGGUACAGCUUGCAUAGUGAUUUAGUUA,0.0476 ± 0.011,0.00639 ± 0.0029

Sequence,pre-steady-state target cleavage rate [1],pre-steady-state target cleavage rate [2]
UGGACACUACAGCUUGCAUAGUAUUUAGUUA,1.04 ± 0.063,0.0643 ± 0.0081
UCCUGCAACAGCUAGCAUAGUAUUUAGUUA,1.12 ± 0.047,0.0185 ± 0.004
UCGACCUACAGCUUGCAUAGUAAUAAGUUA,0.444 ± 0.047,–
UGGAGCCUACAGCUUGCAUAGUAUUUAGUUA,1.41 ± 0.1,0.0757 ± 0.013
UCGACGUACAGCUUGCAUUGUAUUUAGUUA,0.883 ± 0.027,0.0351 ± 0.0076
UGCACCUACAGCAUGCAUAGUAUUUAGUUA,0.998 ± 0.092,0.0271 ± 0.0047
AGGACCUACAGCUUGCAUAGUUAAAUCAAA [g10:g30:cont:t1A],0.159 ± 0.046,–
UCGACCUACAGCUUGCAUGUAUUUAGUUA,0.479 ± 0.05,0.00292 ± 0.0025
UCCUGCUACUCGUUGCAUAGUAUUUAGAAA,0.0557 ± 0.014,–
UCCUGGAUCAGCUUGCAUAGUAUUUAGUUG [g2:g22:cont:t1G],1.05 ± 0.12,0.0362 ± 0.0084
UCGACCUACAGCUUGCAUAGUAUUUAGAUA,0.564 ± 0.043,0.0299 ± 0.0074
UGGACCUACAGACUUGCAUAGUAUUUAGUUA,1.13 ± 0.1,0.0446 ± 0.0075
AGGACCUACAGCUUGCAUAGUAUUUAAUUA,0.357 ± 0.033,0.0325 ± 0.0055
UCGACCUACACCUUGCAUAGUAUUUACUUA,0.254 ± 0.034,0.0244 ± 0.0036
AGGAGGUACAGCUUGCAUAGUAUUUAGUUA,1.5 ± 0.072,0.0721 ± 0.011
UGGACCUACAGUUUGCAUAGUAUUUAGUUA,1.5 ± 0.088,0.0675 ± 0.013
